Hits are enriched below; roughly 2.4% of the tested compounds scored in any of these assays.
C diff growth: inhibitors of Clostridium difficile growth. AID 1259249. growth activity, negative = inhibition, % at 16 µg/mL (by protocol). 86,000 tested, 0.25% active. Clostridium difficile clinical isolate growth, OD600, 24 h; hits give low values;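 active means mean growth activity at or below -80% and every replicate also at or below -80%; inconclusive means mean at or below -80% but some replicate above -80%; inactive means mean growth activity above -80%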;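 further: 0% = DMSO wells and -100% = levofloxacin 16 µg/mL wells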
Pf Dd2 inh: blocks growth of Plasmodium falciparum Dd2 parasites; P. falciparum Dd2 growth, SYBR Green, 72 h; hits give low values; activity change, % at 10 µM; 94,000 tested, 2.3% active; AID 1159554; in the data active means activity change below about -80%; inconclusive means no clear call, values can overlap the other calls
Numbers without * were called inactive; u = inconclusive; x = no result shown; ! = not active in a repeat.

SMILES | C diff growth | Pf Dd2 inh
Cc1ccc(S(=O)(=O)Nc2ccc3c(c2)C(=O)N([C@@H](C)CO)C[C@@H](C)[C@H](CN(C)C(=O)Nc2ccc(C(F)(F)F)cc2)OCCCC[C@@H](C)O3)cc1 | 1 | 5
CC(C)NC(=O)N1C[C@H]2[C@@H](c3ccccc31)[C@@H](CO)N2C(=O)c1ccccc1 | -1 | 5
O=C(NC[C@H]1CC[C@H]2[C@H](CN2Cc2ccccc2F)O1)C1CCCCC1 | -4 | 49
C[C@H]1CCCCO[C@H](CN(C)Cc2ccc(C(F)(F)F)cc2)[C@@H](C)CN([C@@H](C)CO)C(=O)c2cc(NC(=O)CCCN(C)C)ccc2O1 | 0 | -86*
C[C@@H]1CN([C@H](C)CO)C(=O)c2c(c3ccccc3n2C)-c2ccccc2CO[C@@H]1CN(C)C(=O)N[C@H](C)c1ccccc1 | -5 | -30
C[C@@H]1CN([C@H](C)CO)C(=O)c2cc(NC(=O)Cc3ccccc3)ccc2O[C@@H](C)CCCCO[C@H]1CN(C)S(=O)(=O)c1ccc(Cl)cc1 | -2 | -82*
COc1ccc(NC(=O)Nc2ccc3c(c2)C(=O)N([C@@H](C)CO)C[C@H](C)[C@@H](CN(C)S(=O)(=O)c2cn(C)cn2)OCCCC[C@@H](C)O3)cc1 | -1 | 16
C[C@@H]1CN([C@@H](C)CO)C(=O)c2cc(NC(=O)c3ccncc3)ccc2O[C@@H](C)CCCCO[C@H]1CN(C)C(=O)Nc1cccc2ccccc12 | 4 | -80
C[C@@H]1CCCCO[C@@H](CN(C)CC2CC2)[C@H](C)CN([C@@H](C)CO)C(=O)c2cc(NC(=O)Nc3ccc(C(F)(F)F)cc3)ccc2O1 | 4 | -56
O=C(C[C@H]1C=C[C@H](NC(=O)C2CCC2)[C@@H](CO)O1)NCC1CC1 | 0 | 6
COc1ccc(-c2cnc3c(c2)C(=O)N([C@@H](C)CO)C[C@H](C)[C@@H](CN(C)C(=O)Cc2ccncc2)O3)cc1 | -3 | -70
C[C@H]1CN([C@@H](C)CO)C(=O)c2cccc(NC(=O)Nc3ccc(C(F)(F)F)cc3)c2O[C@H]1CN(C)Cc1ccc(Oc2ccccc2)cc1 | 81 | 2
COc1ccccc1NC(=O)N1C[C@@H]2N[C@H](C1)C2c1ccc(-c2ccc(C#N)cc2)cc1 (stereo not given in full) | 16 | -64
COc1ccc(NC(=O)Nc2ccc3c(c2)C(=O)N([C@H](C)CO)C[C@@H](C)[C@@H](CN(C)S(=O)(=O)c2ccc(C)cc2)OCCCC[C@H](C)O3)cc1 | x | -75
COc1ccc(S(=O)(=O)N(C)C[C@@H]2Oc3cc(-c4ccccc4OC)ccc3S(=O)(=O)N([C@H](C)CO)C[C@H]2C)cc1 | 2 | -87*
CCCNC(=O)N1[C@H](C#N)[C@H](c2ccc(-c3ccccc3F)cc2)[C@@H]1CO | 18 | -87*
Cc1noc(C)c1NC(=O)Nc1ccc2c(c1)C(=O)N([C@H](C)CO)C[C@@H](C)[C@@H](CN(C)C(=O)Nc1ccc(C(F)(F)F)cc1)OCCCC[C@@H](C)O2 | 7 | -87*
C[C@H](CO)N1C[C@H](C)[C@@H](CN(C)C(=O)Nc2ccc3c(c2)OCO3)OCCCC[C@H](C)Oc2ccc(NC(=O)Nc3ccc(C(F)(F)F)cc3)cc2C1=O | 8 | -57
COc1ccc(S(=O)(=O)N(C)C[C@@H]2OCCCC[C@@H](C)Oc3ccc(NC(=O)CCC(F)(F)F)cc3C(=O)N([C@@H](C)CO)C[C@@H]2C)cc1 | 11 | -81*
C[C@@H]1CN([C@@H](C)CO)C(=O)c2cc(NC(=O)Cc3ccccc3)ccc2O[C@@H](C)CCCCO[C@@H]1CN(C)C(=O)Nc1cccc2ccccc12 | 13 | -94*
C[C@@H]1CN([C@H](C)CO)C(=O)c2cc(NC(=O)Nc3ccc(C(F)(F)F)cc3)ccc2O[C@@H](C)CCCCO[C@H]1CN(C)C(=O)Nc1ccc(C(F)(F)F)cc1 | 7 | -67
C[C@H]1CN([C@@H](C)CO)C(=O)Cc2cc(NS(=O)(=O)c3cccs3)ccc2O[C@@H]1CN(C)Cc1ccncc1 | 5 | 4
COc1ccc(NC(=O)Nc2ccc3c(c2)C(=O)N([C@H](C)CO)C[C@@H](C)[C@H](CN(C)S(=O)(=O)c2ccc(C)cc2)OCCCC[C@@H](C)O3)cc1 | x | -75
CO[C@H]1CN(C)C(=O)c2cc(NC(=O)CC(F)(F)F)ccc2OC[C@@H](C)N(C(C)=O)C[C@H]1C | -11 | 40
C[C@H]1CN([C@@H](C)CO)C(=O)CCCn2cc(nn2)CO[C@H]1CN(C)Cc1ccccc1C(=O)O | x | 3
SMILES | C diff growth | Pf Dd2 inh
Cn1cnc(CCNC(=O)C[C@H]2CC[C@@H]3[C@H](COC[C@@H](O)CN3C(=O)C3CCCC3)O2)c1 | -1 | 28
C[C@H]1CN([C@@H](C)CO)C(=O)c2cc(NC(=O)CCN3CCOCC3)ccc2O[C@H]1CN(C)S(=O)(=O)c1ccc(Cl)cc1 | 3 | 2
C[C@H](CO)N1C[C@H](C)[C@H](CN(C)Cc2ccc(-c3ccccc3)cc2)Oc2ccc(NC(=O)Nc3ccc(C(F)(F)F)cc3)cc2CC1=O | 6 | -8
CCN1[C@@H]2Cn3c(ccc(-c4ccccc4OC)c3=O)[C@H]1[C@@H](C(=O)N[C@@H](C)c1ccccc1)[C@@H]2CO | 0 | x
O=C(NCC(F)(F)F)[C@@H]1[C@@H](CO)[C@@H]2Cn3c(cccc3=O)[C@@H]2N1C(=O)C1CCCC1 | 2 | 4
COCC(=O)N1C[C@@H](C)[C@H](OC)CN(C)C(=O)c2ccc(NS(C)(=O)=O)cc2OC[C@@H]1C | x | 7
O=C(C[C@H]1C=C[C@@H](NC(=O)Nc2cc(F)ccc2F)[C@@H](CO)O1)NCc1ccccn1 | -2 | 22
CCC(=O)N1C[C@@H](C)[C@H](OC)CN(C)C(=O)c2ccc(NC(=O)Nc3cccc(F)c3)cc2OC[C@H]1C | -7 | -74
Cc1noc(C)c1S(=O)(=O)N(C)C[C@@H]1OCCCC[C@H](C)Oc2ccc(NC(=O)Nc3ccccc3)cc2C(=O)N([C@H](C)CO)C[C@H]1C | 9 | -83*
C[C@H](CO)N1C[C@H](C)[C@H](CN(C)CC2CC2)Oc2ccc(NC(=O)Nc3cccc4ccccc34)cc2CC1=O | -3 | -89*
O=S(=O)(N[C@H]1CC[C@H](CCn2cc(C3CC3)nn2)O[C@@H]1CO)c1ccc(F)cc1 | x | -8
Cc1noc(C)c1S(=O)(=O)N(C)C[C@@H]1OCCCC[C@@H](C)Oc2ccc(NC(=O)Nc3ccc(C(F)(F)F)cc3)cc2C(=O)N([C@H](C)CO)C[C@H]1C | 31 | -92*
C[C@@H]1CCCCO[C@@H](CN(C)Cc2ccccc2)[C@H](C)CN([C@H](C)CO)C(=O)c2cc(NC(=O)Nc3ccc4c(c3)OCO4)ccc2O1 | 9 | -79
O=C(Nc1ccc(-c2ccccc2)cc1)[C@@H]1[C@@H](CO)[C@@H]2Cn3c(cccc3=O)[C@@H]2N1CC1CCCCC1 | 1 | -82*
CC(=O)N(C)C[C@H]1Oc2ncc(C#Cc3ccncc3)cc2C(=O)N([C@@H](C)CO)C[C@@H]1C | 3 | 26
O=C(C[C@@H]1CC[C@H]2[C@@H](COC[C@@H](O)CN2C(=O)Nc2ccc(Cl)c(Cl)c2)O1)NC1CCC1 | -102*! | x
C[C@@H]1CCCCO[C@H](CN(C)Cc2ccc(C(F)(F)F)cc2)[C@@H](C)CN([C@H](C)CO)C(=O)c2cc(NC(=O)c3ccccc3)ccc2O1 | 12 | -37

Screens: PubChem BioAssay, Broad Institute
